Values without a mark were called inactive.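 Rule for the calls: active = viability increase at or above a cutoff of the median across tested compounds plus 3 SD (cut at about 8.5% in these data, passing the limit was not always enough); inconclusive = some gains above the cutoff, reason not given; inactive = the rest.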
Assay: doxorubicin toxicity protection in MRP-1 cells – H69AR cells, CellTiter-Glo, duplicate, MRP-1 activator project, pilot screen (AID 807);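 note: compound pretreatment 18-22 h then 72 h combined with doxorubicin; 0% = doxorubicin alone and 100% = vehicle without doxorubicin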
Details: H69AR viability with doxorubicin, CellTiter-Glo luminescence; at 10 µM; stronger effect = higher value

Structure (SMILES) | viability increase
CCCCSc1nc2c(cnn2-c2ccc(F)cc2)c(=O)[nH]1 | -2.12%
C=C(Cl)COc1ccc2c(C)cc(=O)oc2c1 | -0.42%
COc1ccc(NC(=O)CSc2nnc(Cc3cccn3C)n2-c2ccc(F)cc2)cc1OC | -3.01%
CCCCSc1nc(CCC)cc(=O)[nH]1 | -1.29%
Cc1noc(/C=C/N(C)C)c1S(=O)(=O)N1CCc2ccccc21 | -6.84%
COc1cccc(/C=N/n2cnnc2)c1OCc1ccccc1 | -0.6%
COC(=O)Cn1c(CN2CCOCC2)nc2c1c(=O)n(C)c(=O)n2C | -0.73%
COc1ccc(N(CC(=O)Nc2cc(C)ccc2C)S(=O)(=O)c2c(C)nn(C)c2C)cc1 | -2.75%
CCOC(=O)N1CCN(C(=O)c2c(-c3ccccc3)noc2C)CC1 | -2.25%
O=C(CSc1ncnc2nc[nH]c12)c1ccc(Cl)cc1 | -1.43%
Brc1ccccc1-c1nc(-c2ccccc2)no1 | -5.68%
Cc1nc2ccc(S(=O)(=O)NC(C(=O)NCc3cccs3)C(C)C)cc2s1 (stereo not given) | -0.45%
COc1ccc(-n2c(Cc3cccn3C)nnc2SCC(=O)Nc2ccccc2)cc1 | -2.51%
O=c1oc2c3c4c(cc2s1)CCCN4CCC3 | -3.91%
COc1cc2c(cc1OC)C(C)N(C(=O)Cn1ncc3c1-c1ccccc1OC3)CC2 (stereo not given) | -2.56%
O=C(CSc1ccc2nnc(-c3ccccc3)n2n1)N1CCN(c2ccccc2)CC1 | -3.49%
CCOC(=O)C1CCCN(C(=O)c2ccc(CS(=O)(=O)c3ccc(Br)cc3)o2)C1 (stereo not given) | -1.86%
Cc1c(C(=O)NC2CC2)oc2ccc(S(=O)(=O)N3CCCCCC3)cc12 | 3.84%
CC1=C(C(=O)Nc2ccccc2)C(c2ccccn2)n2nc(CCCO)nc2N1 (stereo not given) | -0.39%
O=C(O)c1ccc(-c2ccc(O)c(F)c2)cc1 | -2.66%

Structure (SMILES) | viability increase
Cn1c(=O)cc(NCCc2ccccc2)[nH]c1=O | -5.4%
Cc1noc(/C=C/N(C)C)c1S(=O)(=O)N1CCCC(C(=O)NCCC2=CCCCC2)C1 (stereo not given) | 2.75%
CCN(CC)c1ccc(NC(=O)CN2C(=O)CC(C)(C)S(=O)(=O)c3ccccc32)c(C)c1 | -4.31%
COc1ccc(C(=O)NCc2nc3ccccc3[nH]2)cc1OC | 0.84%
CSc1ccccc1NC(=O)c1cnc2n(c1=O)CCS2 | -0.39%
Cc1ccc(C(c2sc3ncnn3c2O)N2CC(C)CC(C)C2)cc1 (stereo not given) | 4.2%
CC1CCN(c2oc(-c3ccccc3F)nc2C#N)CC1 | 0.34%
COc1nc(Oc2ccc(=O)n(C)n2)nc(N(C)C)n1 | 0.29%
Cc1nc2c(-c3ccc(F)cc3)c(C)nn2c(C)c1CCC(=O)NC(C)CCc1ccco1 (stereo not given) | -1.56%
COc1ccc(Cl)cc1S(=O)(=O)N1CCN(c2ccc(F)cc2)CC1 | -2.08%
CC1CCc2nn(CC(=O)Nc3ccc(F)cc3F)cc2C1 (stereo not given) | 1.3%
COc1ccc(NC(=O)C2Cc3ccccc3C(=O)O2)cc1 (stereo not given) | 0.31%
Cc1cc(N=Cc2cc(Br)ccc2O)no1 | -2.84%
COc1ccc(-c2nc(CS(=O)CC(=O)NCc3ccccn3)c(C)o2)cc1 (stereo not given) | -1.58%
CCOc1cc(C2CC(=O)N3CN(C4CCCCC4)CSC3=C2C#N)ccc1O (stereo not given) | -4.1%
CCc1ccccc1N1CC23C=CC(O2)C(C(=O)O)C3C1=O (stereo not given) | 1.1%
CCN(CC)C1CCCCC1NS(=O)(=O)c1ccc(Cl)cc1 (stereo not given) | -1.53%
Cc1cc(=O)oc2c1c(C)nn2-c1ccc(C(=O)OC(C)C)cc1 | -3.1%
O=C(CS(=O)(=O)Cc1ccccc1)Nc1nc2ccccc2s1 | -0.52%
CSc1nc2c(c(=O)n1C)SC(C)C2 (stereo not given) | -2.62%
